12 compounds from PubChem BioAssay (NCI) can be followed below.

Common to all, as to test: NCI-60 one-dose screen, 48 h (100 = growth as untreated, 0 = no growth, -100 = all killed)
Common to all, as to conditions: 10 µM unless noted

In experiment [1] the test system is DU-145 prostate.
In experiment [2] the test system is K-562 leukemia.
In experiment [3] the test system is MALME-3M melanoma.
For experiment [4], the system named is MDA-MB-231 breast.
Experiment [5] relates to RXF 393 renal.
For experiment [6], the system named is SF-268 CNS.
Experiment [7] concerns SF-295 CNS.
For experiment [8], the system named is SF-539 CNS.
The test system of experiment [9] is UACC-257 melanoma.
Experiment [10] relates to M14 melanoma.

The panel holds about 83,000 compounds, 20% with a hit somewhere; the sample as a whole holds those more often.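 Each cell line was grown in a 96-well plate and treated with one concentration of compound for 48 hours. Values below 10 were considered active.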 A number with no mark means an inactive call. Activity calls are given as the source filed them.

Consider `COC(=O)[C@@H](C)C[C@H](Cc1ccccc1)NC(=O)c1nc([C@@H](C[C@H](C(C)C)N(C)C(=O)[C@@H](NC(=O)[C@H]2C[C@H](O)CCN2C)C(C)C)OC(C)=O)sc1C(C)C`, for which the growth is -4.78% (active) in experiment [1]; 5.9% (active) in [2]; 28.4% in experiment [3]; 3.71% (active) in experiment [4]; 18.9% in [5]; 13.8% in [6]. For the same compound, the growth was -16.8% (active) in experiment [7], -36.9% (active) in experiment [8], 66.1% in experiment [9] and -22.4% (active) in [10].

Regarding `CCOP(=O)(Nc1ccc2c(c1)/C(=N/NC(N)=S)c1ccccc1-2)OCC`, the growth in experiment [1] is 102%; in experiment [2], 103%; in experiment [3] it was 139%; in experiment [4], 59.7%; in [5] it was 90.1%; in [6], 98%. Also, the growth in experiment [7] was 116%; in [8] it was 84.7%; in experiment [9] it was 113%; in experiment [10], 108%.

As for `Cn1cc(-c2csc(-c3cn(CCCCN4CCCCC4)c4ccc(F)cc34)n2)c2cccnc21`, the growth was -81% (active) in experiment [1]; -76.1% (active) in [2]; -68.4% (active) in [3]; 71.4% in [4]; 26.8% in experiment [5]; 72% in experiment [6]. For the same compound, the growth was 99.7% in [7], 75.3% in experiment [8], -42.6% (active) in experiment [9] and -78.7% (active) in [10].

On to `CC(C)(NC(=O)O[C@@H]1CN2CCC1CC2)c1csc(-c2ccc(F)cc2)n1`, for which the growth was 112% in [1]; 94.5% in experiment [2]; 97.1% in experiment [3]; 102% in experiment [4]; 105% in [5]; 88.7% in experiment [6]. For the same compound, the growth in experiment [7] was 101%; in [8], 95.3%; in experiment [9] it was 102%; in experiment [10], 84.9%.

Turning to `Cc1ccc(C(Cc2ccccc2)NCCO)cc1` (stereo not given), the growth in [1] was 104%; in experiment [2], 104%; in experiment [3] it was 97.2%; in [4], 103%; in [5] it was 99.2%; in experiment [6], 98%. Also, the growth is 98.3% in [7], 85.1% in experiment [8], 92% in experiment [9] and 87% in [10].

With `Fc1ccc2c(c1)c(-c1nc(-c3c[nH]c4ncccc34)cs1)cn2CCN1CCOCC1`, the growth in experiment [1] was 77%; in [2], 18.6%; in experiment [3], 74.2%; in [4] it was 42.6%; in [5] it was 61.6%; in experiment [6], 56.6%. In addition, the growth in [7] was 62%; in experiment [8] it was 55.1%; in experiment [9], 97.2%; in experiment [10] it was 41.6%.

As for `Oc1c(CCl)cc(Cl)cc1CCl`, the growth in experiment [1] is 122%; in [2], 99.3%; in experiment [3], 110%; in [4], 104%; in experiment [5] it was 119%; in experiment [6], 104%. In addition, the growth is 106% in experiment [7], 104% in experiment [8], 131% in experiment [9] and 108% in experiment [10].

`N/C(=N\N=C\c1ccc(-c2ccccc2)cc1)N[N+](=O)[O-]`: the growth in [1] is 33.4%; in experiment [2], 14.9%; in experiment [3], 43.7%; in [4], 66.5%; in [5], -4.68% (active); in experiment [6] it was 49.1%. Further, the growth in experiment [7] was 7.55% (active); in experiment [8], 9.43% (active); in [9], 65.3%; in [10], 25.8%.

`CCCCCCCCCCCCNC(c1ccccc1)C(O)c1ccccc1` (stereo not given): the growth in experiment [1] is 83.5%; in [2], 24.1%; in experiment [3], 68.3%; in experiment [4] it was 39.9%; in [5], 59%; in experiment [6] it was 79%. Moreover, the growth in experiment [7] was 107%; in experiment [8], 87.9%; in [9], 99.9%; in [10], 93.3%.

In the case of `CC[C@H](C)[C@H](NC(=O)c1cccn1C)C(=O)N(C)[C@H](C[C@@H](OC(C)=O)c1nc(C(=O)N[C@@H](Cc2ccccc2)C[C@H](C)C(=O)OC)cs1)C(C)C`, the growth in experiment [1] is 5.31% (active); in [2] it was 6.81% (active); in [3] it was 73.6%; in [4], -13.7% (active); in experiment [5] it was 3.6% (active); in experiment [6] it was 19.1%. Moreover, the growth in [7] was 7.85% (active); in experiment [8], -12.7% (active); in [9] it was 51.8%; in [10] it was -0.428% (active).

Consider `CC[C@H](C)[C@H](NC(=O)[C@H]1CCCCN1C)C(=O)N(C)[C@H](C[C@@H](OC(C)=O)c1nc(C(=O)NC23CC(C(=O)OC)(C2)C3)cs1)C(C)C`, for which the growth in experiment [1] is -5.33% (active); in [2], 5.87% (active); in [3] it was 67.3%; in [4] it was 15%; in [5] it was 35.9%; in experiment [6], 23.2%. In addition, the growth in experiment [7] is 2.38% (active); in [8], -22% (active); in experiment [9] it was 46.6%; in experiment [10], 4.22% (active).

Regarding `CC1(C)N=C(N)N=C(N)N1c1ccc(OCCCNC(=O)Nc2ccc(S(=O)(=O)F)cc2)c(Cl)c1`, the growth in experiment [1] was 32.4%; in experiment [2], 25.2%; in experiment [3], 55.2%; in [4], 65.1%; in experiment [5] it was 49.4%; in [6], 32.3%. The growth was 21.7% in [7], 16.5% in experiment [8], 26.4% in experiment [9] and 35.3% in [10].
